Test results published in PubChem BioAssay (Tox21).
Records with an inconclusive call do not appear. Activity calls are given as the source filed them. Unless noted, calls follow the shape of the dose curve; as a rule, active = well fitted curve in the direction sought with a large enough effect in the repeat runs; inconclusive = weak or mixed curves; inactive = no such curve, though single readings can be large; an effect the other way counts as inactive or inconclusive.

Assays:
[1] = qHTS assay to identify small molecule HDAC inhibitors (AID 1259364);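 also: wild-type HCT-116 cells with endogenous class I/II HDAC activity; top concentration of the series differs between compounds; nearly all actives have a fitted effect of over 45% in size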
In short: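 HCT-116 wt cells, 1,500/well, overnight attach. Compounds (DMSO) 2 h, 37 °C. HDAC-Glo I/II, 30 min RT. Luminescence.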

[2] = qHTS assay to identify small molecule HDAC inhibitors - cell viability counter screen (AID 1259365); also: nearly all actives have a fitted effect of over 50% in size; also: potency is read from the fitted curve at half-maximal effect; as to activity change, negative = cytotoxicity: series mostly up to about 92 µM
In short: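 To flag cytotoxic hits, 1,500 wild-type HCT-116 cells per well, plated the day before, receive test compounds for 2hr at 37 C before CellTiter-Glo reagent and a luminescence read.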

[3] = qHTS assay to identify small molecule agonists of the sonic hedgehog signaling (Shh) pathway (AID 1259368; calls by dose curve;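 also: NIH/3T3-derived 3T3Gli1-Luc cells carrying a stable Gli1-driven firefly luciferase reporter; series mostly up to about 92 µM; nearly all actives have a fitted effect of over 15% in size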)
In short: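 Following a 24 hr incubation with DMSO-dissolved compounds at 37 C, 5% CO2, Gli1-Luc NIH/3T3-derived cells received luciferase reagent for 30 min at room temperature prior to luminescence measurement.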

[4] = qHTS assay to identify small molecule antagonists of the sonic hedgehog signaling (Shh) pathway (AID 1259369; calls by dose curve; also: nearly all actives have a fitted effect of over 45% in size; also: potency is read from the fitted curve at half-maximal effect)
In short: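 Read-out is luminescence from a firefly luciferase gene controlled by the Gli1 response element, in 3T3Gli1-Luc cells pre-incubated 4hr then exposed to compounds and conditioned medium for 24hr.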

[5] = qHTS assay to identify small molecule antagonists of the sonic hedgehog signaling (Shh) pathway - cell viability counter screen (AID 1259367); also: nearly all actives have a fitted effect of over 55% in size; also: potency is read from the fitted curve at half-maximal effect
In short: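 Tox21 library chemicals were tested on a Gli1-Luc NIH/3T3 clone (2,000 cells/well) stimulated by conditioned medium; viability was quantified as fluorescence from CellTiter-Fluor reagent added at 23 hr.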

[6] = target: Estrogen receptor beta (Homo sapiens) (UniProt Q92731); assay: qHTS assay to identify small molecule antagonists of the estrogen receptor beta (ER-beta) signaling pathway (AID 1259378; active = well fitted inhibition curve with a large enough effect in the signal ratio in the repeat runs, not every such curve was filed as active; the % refers to the signal ratio; also: potency is read from the fitted curve at half-maximal effect)
In short: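 ER-beta-UAS-bla HEK293T cells in 2% charcoal-stripped FBS medium treated with compound plus 1nM final 17-beta-estradiol for 16 hr at 37C. Beta-lactamase reporter read by FRET substrate fluorescence after 2 hours at room temperature.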

[7] = qHTS assay to identify small molecule agonists of the androgen receptor (AR) signaling pathway in the presence of an antagonist - cell viability counter screen (AID 1259379); also: nearly all actives have a fitted effect of over 25% in size; also: potency is read from the fitted curve at half-maximal effect;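 as to activity change, negative = cytotoxicity: MDA-kb2 human breast cancer cells carrying an MMTV luciferase reporter; series mostly up to about 92 µM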
In short: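 Each compound was tested at 15 concentrations on MDA-kb2 cells in the presence of 3.0uM nilutamide. Viability was measured by CellTiter-Fluor fluorescence after a 16 hr incubation at 37C in a CO2-free atmosphere.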

[8] = target: Estrogen receptor beta (Homo sapiens) (UniProt Q92731); assay: qHTS assay to identify small molecule agonists of the estrogen receptor beta (ER-beta) signaling pathway (AID 1259377; active = well fitted activation curve with a large enough effect in the signal ratio in the repeat runs, not every such curve was filed as active; the % refers to the signal ratio)
In short: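 Screening used GripTite ER-beta-UAS-bla cells held in 2% charcoal-stripped FBS medium. After overnight (16 hr) compound incubation at 37C, beta-lactamase activity was detected with a FRET substrate by fluorescence.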

[9] = qHTS assay to identify small molecule agonists of the sonic hedgehog signaling (Shh) pathway - cell viability counter screen (AID 1259366); also: nearly all actives have a fitted effect of over 50% in size
In short: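 Fluorescence from CellTiter-Fluor reports live cells in this counter screen. NIH/3T3-derived Gli1-Luc reporter cells receive test compounds for 24hr at 37C; reagent goes in at 23hr.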
% is scaled to controls: 0 for no effect and ±100 for the full control effect.

Chain of Estrogen receptor beta (Homo sapiens) (Q92731 whole entry, looked up): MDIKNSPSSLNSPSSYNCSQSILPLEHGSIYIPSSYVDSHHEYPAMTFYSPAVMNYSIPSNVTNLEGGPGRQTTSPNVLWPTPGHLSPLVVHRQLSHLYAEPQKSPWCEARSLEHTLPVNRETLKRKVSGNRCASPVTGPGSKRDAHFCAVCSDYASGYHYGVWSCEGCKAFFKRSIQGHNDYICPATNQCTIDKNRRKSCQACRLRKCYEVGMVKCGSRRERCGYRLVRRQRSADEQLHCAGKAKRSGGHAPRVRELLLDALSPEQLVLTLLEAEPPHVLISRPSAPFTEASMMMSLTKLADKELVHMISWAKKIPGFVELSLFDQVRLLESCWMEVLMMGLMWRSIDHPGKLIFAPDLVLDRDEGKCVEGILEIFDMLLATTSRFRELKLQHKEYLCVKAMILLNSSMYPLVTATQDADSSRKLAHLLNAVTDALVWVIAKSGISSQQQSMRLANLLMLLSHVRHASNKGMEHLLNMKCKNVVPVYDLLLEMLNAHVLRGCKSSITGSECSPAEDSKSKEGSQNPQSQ

c1ccc(C[P+](c2ccccc2)(c2ccccc2)c2ccccc2)cc1
inactive: Potency [1] | Potency [2] | Potency [3]
active: Potency [4] 5.45 µM

CCCCCCCCCCCCN1CCCC1=O
active: Potency [6] 48.6 µM
inactive: Potency [1] | Potency [2] | Potency [5] | Potency [3] | Potency [4]

CO[Si](OC)(c1ccccc1)c1ccccc1
active: Potency [5] 43.3 µM | Potency [4] 21.7 µM
inactive: Potency [1] | Potency [2] | Potency [3] | Potency [6] | Potency [7]

O=C1OC(=O)c2cc(-c3ccc4c(c3)C(=O)OC4=O)ccc21
inactive: Potency [1] | Potency [2] | Potency [3] | outcome [8]
active: Potency [4] 17.2 µM

Cc1c(Cl)c(=O)oc2cc(O)ccc12
inactive: Potency [1] | Potency [2] | Potency [3]
active: Potency [4] 34.4 µM

CN(C[C@@H](CC[N+]12CCC(C3CCCCC3)(CC1)CC2)c1ccc(Cl)c(Cl)c1)C(=O)c1cc(C(F)(F)F)cc(C(F)(F)F)c1
active: Potency [2] 12.2 µM | Potency [7] 68.6 µM
inactive: Potency [1] | Potency [5] | Potency [3] | Potency [4]

CCCCC/C=C\C=C\C(=O)OCC
inactive: Potency [1] | Potency [2] | Potency [3] | Potency [6]

Nc1cc([N+](=O)[O-])cc(Cl)c1O
inactive: Potency [1] | Potency [2] | Potency [5] | Potency [3] | Potency [4] | outcome [8]

O=C(Cl)c1ccc(Cl)cc1Cl
inactive: Potency [1] | Potency [2] | Potency [5] | Potency [3] | Potency [4] | Potency [7]

Nc1cccnc1N
inactive: Potency [1] | Potency [2] | Potency [3]

CCCCCCCCCCCCS(=O)(=O)Cl
inactive: activity change, negative = cytotoxicity [2] -1.8% [at 19 µM] | viability change, negative = cytotoxic [9] -2.48% [at 19 µM] | viability change, negative = cytotoxic [5] -1.82% [at 19 µM] | activity change [3] 0.0807% [at 18.9 µM, stronger effect = higher value] | activity change, negative = inhibition [4] 18.4% [at 19 µM] | activity, negative = inhibition [6] -20.1% [at 19 µM] | activity change, negative = cytotoxicity [7] 2.74% [at 19 µM]
